Source: PubChem BioAssay
Most compounds without a hit are left out; they make up all but 18% or so of the library.
DT40 TDP1 no CPT – qHTS for Inhibitors of human tyrosyl-DNA phosphodiesterase 1 (TDP1): qHTS in cells in absence of CPT | AID 686978, 2013 | DT40 Tdp1-/- hTDP1 cells, no CPT, ATP luminescence, 48 h | Potency, µM (titrated, usually from 46.2 µM), without a hit: at the top dose activity change, negative = growth inhibition, actives largely listed as inhibitors | actives 15% (n = 420,000); further: potency means the concentration at half of the fitted maximal effect; nearly all actives have a fitted effect of over 55% in size
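Cells were dispensed at 400 per well, compounds added by pin tool, plates incubated ≥48 hr at 37 °C, then CellTiter-Glo added for 30 min at room temperature before luminescence reading. Line: DT40 Tdp1-/- complemented with hTDP1; camptothecin omitted.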
RORg inh – ROR gamma (mouse) transcription inhibition. actives 5.4% (n = 310,000). Potency, µM (series often up to 53.6 µM), without a hit: top-dose activity change, negative = inhibition, actives largely listed as inhibitors. Drosophila S2 Gal4-RORgamma UAS-luciferase reporter, 20 h; further: potency means the concentration at half of the fitted maximal effect; nearly all actives have a fitted effect of over 60% in size
Target sequence (P51450 whole entry, looked up, the tested form may be a part): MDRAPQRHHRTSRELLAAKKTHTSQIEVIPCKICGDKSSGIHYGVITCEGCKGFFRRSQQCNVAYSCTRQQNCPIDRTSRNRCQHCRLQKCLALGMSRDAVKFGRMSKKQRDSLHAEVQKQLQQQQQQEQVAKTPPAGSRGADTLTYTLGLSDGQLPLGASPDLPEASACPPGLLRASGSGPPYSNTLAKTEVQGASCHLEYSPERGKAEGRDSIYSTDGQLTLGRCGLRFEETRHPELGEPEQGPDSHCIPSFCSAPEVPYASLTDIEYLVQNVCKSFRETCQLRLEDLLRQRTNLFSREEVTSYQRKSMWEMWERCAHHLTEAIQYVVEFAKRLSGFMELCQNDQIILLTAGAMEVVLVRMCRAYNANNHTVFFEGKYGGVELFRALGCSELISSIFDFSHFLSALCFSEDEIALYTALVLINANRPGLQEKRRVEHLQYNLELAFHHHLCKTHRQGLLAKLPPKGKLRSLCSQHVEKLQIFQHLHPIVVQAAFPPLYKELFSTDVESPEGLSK
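Drosophila S2 cells stably expressing Gal4-DBD/mouse RORγ fusion under metallothionein promoter plus UAS-luciferase; compound 1 h, then 700 uM CuSO4 induction for 20 h at ambient temperature; inhibition read as reduced luminescence.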
IL1B secr inh – inflammasome signaling inhibition, IL-1 beta readout; THP-1 LPS/ATP IL-1B secretion, AlphaLISA, 16 h; hits give low values; activity change, % at 57.5 µM; actives 4.7% (n = 360,000); AID 743279; in the data active means activity change below about -50%; inconclusive means mostly about -30% to -49%
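THP-1 cells pretreated 1 hr with compounds (up to 57.5 uM final), then stimulated with LPS (250 ng/mL final) plus ATP (1.25 mM final); secreted IL-1B measured by AlphaLISA after 16 hr, decreased signal indicating inhibition.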
LDHA inh – inhibitors of human lactate dehydrogenase A. P00338. purified LDHA, NADH/diaphorase-resazurin fluorescence; hits give low values. activity change, % (values are at about 110 or 230 µM). actives 0.15% (n = 480,000); in the data active means activity change below about -30%; inconclusive means mostly about -25% to -30%;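 further: plate controls were DMSO wells for no effect and wells without enzyme for full effect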
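Enzyme activity of human lactate dehydrogenase 5 (2 nM; 0.06 mM NADH, 0.2 mM pyruvate, 5 min, RT) is measured via a resazurin/diaphorase fluorescence readout of residual NADH.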
TDP1 cell CPT – DT40-hTDP1 cell growth loss with CPT; Potency, µM (highest dose often 46.2 µM), for inactives: top-dose activity change, negative = growth inhibition, actives largely listed as inhibitors; actives 12% (n = 420,000); chicken DT40 Tdp1-/-;hTDP1 cells + 20 nM CPT, ATP luminescence, 48 h; AID 686979; further: potency means the concentration at half of the fitted maximal effect; nearly all actives have a fitted effect of over 55% in size
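Chicken DT40 Tdp1-/- cells stably complemented with human TDP1 were seeded at 400 cells/well in medium containing 20 nM camptothecin, exposed to pin-transferred compounds, and grown at 37 °C for at least 48 hr. Viability was read as ATP luminescence.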
VP16 counter – counter-screen for ROR gamma inhibitors: Gal4-VP16 reporter; Drosophila S2 Gal4-VP16 UAS-luciferase, luminescence, 20 h; Potency, µM (doses to about 53.6 µM), inactives show top-dose activity, negative = inhibition, actives largely listed as inhibitors; actives 3.5% (n = 310,000); AID 2546;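 further: Gal4-VP16 expression switched on by copper sulfate through the metallothionein promoter; potency means the concentration at half of the fitted maximal effect; nearly all actives have a fitted effect of over 50% in size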
* = called active by the depositor; i = inactive; ? = inconclusive; · = not tested or not shown. Unless noted, the call rests on the fitted dose curve; in most records, active means well fitted curve in the direction sought with a large enough effect; inconclusive means small, poorly fitted or top-dose-only effect, or another doubt; inactive means no such curve, though single readings can be large; an effect the other way counts as inactive or inconclusive. Unless noted, on the % scale 0 is the no-effect control and ±100 the full control effect.

SMILES	DT40 TDP1 no CPT	RORg inh	IL1B secr inh	LDHA inh	TDP1 cell CPT	VP16 counter
N#Cc1nc(COc2cccc(Cl)c2)oc1NCc1ccco1	18µM*	?	-16	-3	21µM*	19%
CSc1nnc(-c2sc3cc(C(F)(F)F)cnc3c2-c2ccccc2)n1C	16µM*	-17%	10	5	4.6µM*	0%
C[C@H](c1ccccc1)N1C[C@H](COCc2ccccc2)Oc2cc(N3CCC[C@H]3CO)ccc2S1(=O)=O	?	·	20	-9	?	·
COc1cc(/C=N/Nc2cc(C)nc(NS(=O)(=O)c3ccc(C)cc3)n2)ccc1O	?	-16%	-24	-3	6%	0%
CC(C)CC(NC(=O)COc1ccccc1)C(=O)N(C)C (stereo unspecified)	·	·	·	5	·	·
COc1ccc(C(O)c2nc(-c3ccc(OC)c(OC)c3)cs2)cc1 (stereo unspecified)	18µM*	·	-2	2	13µM*	·
Cc1cccc(C)c1-n1ncc(C(=O)N2CCN(c3ccccn3)CC2)c1C1CCN(C(=O)OC(C)(C)C)CC1	18µM*	·	·	-3	?	·
CC1(C)Cc2c(ccc3ccccc23)C2=C(C(=O)N3CCCC3)C(=O)C(=O)N21	8.2µM*	-37%	71	-7	8.2µM*	23%
CC1(NC(=O)CC(c2ccccc2)(c2ccccc2)c2ccccc2)CCN(CCCc2ccccc2)C1=O (stereo unspecified)	21µM*	·	-13	0	23µM*	·
O=C1CC(c2nc3ccccc3n2CCCOc2ccccc2)CN1c1ccc(F)cc1 (stereo unspecified)	8.2µM*	·	·	-2	16µM*	·
O=S(=O)(NC1c2cccc3cccc(c23)C1N1CCN(CCO)CC1)c1ccccc1 (stereo unspecified)	15µM*	-25%	-8	-13	?	-3%
COc1ccccc1C1CCN(Cc2ccc(Cl)cc2Cl)CC1	13%	0%	18	-4	?	-7%
O=C(CCCSc1nnnn1-c1cccc2ccccc12)c1ccc(F)cc1	21µM*	?	-4	-20	-16%	-27%
Cc1ccccc1Nc1scc(-c2ccc(Cl)cc2)[n+]1-c1ccccc1C	23µM*	24%	-15	-1	18µM*	-2%
Cc1ccc(C)c(N2CCN(C(=O)C3CCCN(S(=O)(=O)c4ccc5c(c4)oc(=O)n5C)C3)CC2)c1 (stereo unspecified)	12µM*	·	·	-2	16µM*	·
CCn1c(=O)c2c(nc3n2CCCN3Cc2ccccc2)n(C)c1=O	?	14%	-12	0	-27%	-7%
COc1ccc(Br)cc1CNc1ccc2[nH]c(=O)[nH]c2c1	-29%	3%	-61*	2	-32%	-13%
COc1ccc(/C=C2\NC(=S)N(CC3CCCO3)C2=O)c(OC)c1 (stereo unspecified)	-23%	16µM*	?	-4	?	?
CCn1nc(C)c(CN2CCCCC2C(=O)Nc2ccc(Oc3cccnc3)cc2)c1C (stereo unspecified)	16µM*	10%	i	-9	9.2µM*	0%
O=C1CC(/C=C/c2ccc(Cl)cc2)=Nc2ccccc2N1	15µM*	?	-94*	2	?	29%
CCCN(CC(=O)Nc1ccccc1C)C(=O)c1ccc(C)c(S(=O)(=O)N2CCCCC2)c1	-29%	·	-18	2	-14%	·
CN(C)S(=O)(=O)c1ccc(Cl)c(C(=O)Nc2nc3ccccc3[nH]2)c1	-23%	?	-7	-4	-24%	?
CSc1ccc(/C=N/Nc2ccc(S(N)(=O)=O)cc2[N+](=O)[O-])cc1	·	·	·	4	·	·
O=C(CSc1nc2ccccc2o1)N(Cc1ccccc1)Cc1ccco1	·	·	·	1	·	·
O=C(CSc1nc(C2CCCCC2)nc2ccccc12)N1CCCC1	?	-33%	-81*	-6	?	22%
